PubChem BioAssay (NCI)
Compounds without any hit were thinned out: in the full panel of roughly 83,000, 20% have a hit.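 Growth was measured after 48 h exposure to one concentration of compound in 96-well plates. Values under 10 count as active.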 Activity calls are given as the source filed them.

test system: RXF 393 renal; assay: NCI-60 one-dose screen, 48 h (100 = growth as untreated, 0 = no growth, -100 = all killed); details: 10 µM unless noted

**Q.** For Cc1nc2sc(C(=O)Nc3cccc(Cl)c3C)c(N)c2cc1C(=O)/C=C/c1ccccc1, which growth is on record?
**A.** -82.8% (active)

**Q.** With CN1CCN(Cc2ccc(NC(=O)c3cncc(C#Cc4cnc(N)cc4C#N)c3)cc2C(F)(F)F)CC1 as the compound, how does the growth read?
**A.** 13.4% (inactive)

**Q.** For c1cc(OCCN2CCCC2)ccc1CNc1ccc2nc(CCC3CCCCC3)[nH]c2c1, which growth is on record?
**A.** 42.2% (inactive)

**Q.** How did the growth turn out when CCN(CC)CCOc1ccc2c(-c3ccccc3)c(-c3ccc(OC)cc3)c(=O)oc2c1 was run?
**A.** 50.9% (inactive)

**Q.** For O=C1/C(=C/c2c[nH]c(=O)[nH]c2=O)SC(=S)N1Cc1ccccc1, which growth is on record?
**A.** 110% (inactive)

**Q.** CCN(CC)CCCNc1cc(OC)c(OC)c2cccnc12 was tested. Which growth did it give?
**A.** 113% (inactive)

**Q.** Which growth does the source give for COc1cc(Cc2cc(OC)c(O)c(OC)c2)cc(OC)c1O here?
**A.** 86.3% (inactive)

**Q.** CSc1ccc(N2C(=N)C(=S)N(c3ccc(C)cc3)C2=O)cc1 was tested. Which growth did it give?
**A.** 113% (inactive)

**Q.** For CCOC(=O)/C(=C(/C)NCC(C)C)c1cc(O)c(O)c2c(C)cc(=O)[nH]c12, which growth is on record?
**A.** 83% (inactive)

**Q.** For C/C(=C(\c1ccc(OCCN2CCCCCC2)cc1)c1ccc(OC(=O)c2ccccc2)cc1)c1ccc(Cl)cc1, which growth is on record?
**A.** 19% (inactive)

**Q.** With COCCn1cc(-c2csc(-c3c[nH]c4ccc(F)cc34)n2)c2cccnc21 as the compound, how does the growth read?
**A.** 65% (inactive)

**Q.** Cc1ccc2cnc(N)c(C#Cc3cc(C(=O)Nc4ccc(CN5CCN(C)CC5)c(C(F)(F)F)c4)cnc3C)c2c1 was tested. Which growth did it give?
**A.** -91.2% (active)

**Q.** Which growth does the source give for O=C(NNc1nc2cc(F)ccc2n2c(CN3CCOCC3)ccc12)c1ccccc1 here?
**A.** -0.227% (active)

**Q.** COc1ccc(-c2nc(SCC(=O)Nc3nc4ccc(C)cc4s3)[nH]c(=O)c2C#N)cc1OC was tested. Which growth did it give?
**A.** 113% (inactive)

**Q.** How did the growth turn out when CCOC(=O)c1ccc[nH]1 was run?
**A.** 94.1% (inactive)

**Q.** COc1cc(Cc2cc(-c3ccccc3)nn(Cc3ccccc3)c2=O)cc(OC)c1OC was tested. Which growth did it give?
**A.** 31.7% (inactive)

**Q.** Which growth does the source give for O=C(Nc1ccc(Nc2ccncc2)cc1)c1ccc(Nc2ccnc3ccc([N+](=O)[O-])cc23)cc1 here?
**A.** 116% (inactive)

**Q.** C[C@H]1[C@H](C)CC[C@]2(C(=O)NCCNCCN)CC[C@]3(C)C(=CC[C@@H]4[C@@]5(C)CCC(=O)C(C)(C)[C@@H]5CC[C@]43C)[C@H]12 was tested. Which growth did it give?
**A.** 85% (inactive)

**Q.** COc1ccc(C/C(C)=C(\c2ccc(Cl)cc2)c2ccc(OCCN3CCCC3)cc2)cc1 was tested. Which growth did it give?
**A.** 64.1% (inactive)

**Q.** CCOc1ccc(NC(=O)Nc2ccc(OCC)cc2)cc1 was tested. Which growth did it give?
**A.** 114% (inactive)

**Q.** With Cc1ccc(NC(=O)c2cc3ccccc3cc2O)c(C)c1 as the compound, how does the growth read?
**A.** 113% (inactive)

**Q.** For COC(=O)c1c2c(c[n+]([O-])c1C)C(=O)C=C(NCc1ccccc1)C2=O, which growth is on record?
**A.** -94.1% (active)

**Q.** C=C1C(=O)O[C@H]2[C@H]1CC/C(CNC(=O)Cc1c[nH]c3ccccc13)=C\CC[C@@]1(C)O[C@@H]21 was tested. Which growth did it give?
**A.** -72.3% (active)

**Q.** For C#CCOc1ccc2nc(CCl)c(Cl)c(Nc3cccc(C(F)(F)F)c3)c2c1, which growth is on record?
**A.** 84.1% (inactive)

**Q.** O=C1/C(=C/c2cccc(Br)c2)COc2ccc(O)cc21 was tested. Which growth did it give?
**A.** 70.6% (inactive)

**Q.** With CCN(CC)CCOc1ccc(/C(=C(\C)Cc2ccc(OC)cc2)c2ccc(OC(=O)NCc3ccccc3)cc2)cc1 as the compound, how does the growth read?
**A.** 59.7% (inactive)

**Q.** How did the growth turn out when O=C(CCCCCCCC(=O)N1CCCCC1)N1CCCCC1 was run?
**A.** 123% (inactive)

**Q.** With Cc1ccc(-c2nc(SCC(=O)N3CCN(c4cc5c(cc4F)c(=O)c(C(=O)O)cn5C4CC4)CC3)nc(Cl)c2C#N)cc1 as the compound, how does the growth read?
**A.** 106% (inactive)

**Q.** CSc1ccc2c3c(n(C[C@H](O)CO)c(=O)c2c1)-c1ccccc1C3=O was tested. Which growth did it give?
**A.** 79.7% (inactive)

**Q.** With Cc1cn(C)cn1 as the compound, how does the growth read?
**A.** 117% (inactive)

**Q.** How did the growth turn out when C#Cc1cccc(Nc2ncnc3cc(NC(=O)CCl)ccc23)c1 was run?
**A.** -86.2% (active)

**Q.** Which growth does the source give for O=S(=O)(NCCNc1nccc(-c2c(-c3ccc(F)c(O)c3)nc3sccn23)n1)c1ccc(Cl)cc1 here?
**A.** 25% (inactive)

**Q.** COc1ccc(C(O)c2cc3c(N)c(C(=O)Nc4cccc5ccccc45)sc3nc2C)cc1 (stereo not given) was tested. Which growth did it give?
**A.** 27% (inactive)

**Q.** With O=C(Nc1cc(Cl)ccc1O)c1ccccc1Nc1ccnc(C(F)(F)F)c1 as the compound, how does the growth read?
**A.** 25.7% (inactive)

**Q.** For COc1ccc(/C=C2\c3cc(OC)c(OC)c(OC)c3CC[C@@H]2O)cc1F, which growth is on record?
**A.** 8.31% (active)

**Q.** For CCN(CC)C(=O)C1=C(C)NC(=O)NC1c1ccc2c(c1)OCO2 (stereo not given), which growth is on record?
**A.** 102% (inactive)

**Q.** Which growth does the source give for COc1ccc(C=Nc2c(C(=O)Nc3cccc(Cl)c3C)sc3nc(C)c(C(=O)/C=C/c4ccc(OC)cc4)cc23)cc1 here?
**A.** -44.4% (active)

**Q.** How did the growth turn out when CC(C)(C)c1ccc(S(=O)(=O)Oc2ccc(-c3sc4cc(OS(=O)(=O)c5ccc(C(C)(C)C)cc5)ccc4c3C(=O)c3ccc(OCCN4CCCCC4)cc3)cc2)cc1 was run?
**A.** 103% (inactive)

**Q.** With COc1cc(/C=C/c2cc(/C=C/c3ccc(O)c(OC)c3)n(C(=O)Nc3ccc(Cl)cc3)n2)ccc1O as the compound, how does the growth read?
**A.** -53.6% (active)

**Q.** How did the growth turn out when O=c1cc(CP(=O)(O)O)c2cc(O)c(-c3ccccc3)cc2o1 was run?
**A.** 105% (inactive)

test system: SF-268 CNS; assay: as above; details: 10 µM unless noted

**Q.** With Cc1nc2sc(C(=O)Nc3cccc(Cl)c3C)c(N)c2cc1C(=O)/C=C/c1ccccc1 as the compound, how does the growth read?
**A.** 4.07% (active)

**Q.** Which growth does the source give for CN1CCN(Cc2ccc(NC(=O)c3cncc(C#Cc4cnc(N)cc4C#N)c3)cc2C(F)(F)F)CC1 here?
**A.** 23.5% (inactive)

**Q.** With c1cc(OCCN2CCCC2)ccc1CNc1ccc2nc(CCC3CCCCC3)[nH]c2c1 as the compound, how does the growth read?
**A.** 58.3% (inactive)

**Q.** How did the growth turn out when CCN(CC)CCOc1ccc2c(-c3ccccc3)c(-c3ccc(OC)cc3)c(=O)oc2c1 was run?
**A.** 89.8% (inactive)

**Q.** For O=C1/C(=C/c2c[nH]c(=O)[nH]c2=O)SC(=S)N1Cc1ccccc1, which growth is on record?
**A.** 95.2% (inactive)

**Q.** How did the growth turn out when CCN(CC)CCCNc1cc(OC)c(OC)c2cccnc12 was run?
**A.** 66.1% (inactive)

**Q.** How did the growth turn out when COc1cc(Cc2cc(OC)c(O)c(OC)c2)cc(OC)c1O was run?
**A.** 105% (inactive)

**Q.** CSc1ccc(N2C(=N)C(=S)N(c3ccc(C)cc3)C2=O)cc1 was tested. Which growth did it give?
**A.** 90.7% (inactive)

**Q.** CCOC(=O)/C(=C(/C)NCC(C)C)c1cc(O)c(O)c2c(C)cc(=O)[nH]c12 was tested. Which growth did it give?
**A.** 24.1% (inactive)

**Q.** Which growth does the source give for C/C(=C(\c1ccc(OCCN2CCCCCC2)cc1)c1ccc(OC(=O)c2ccccc2)cc1)c1ccc(Cl)cc1 here?
**A.** 43.1% (inactive)

**Q.** How did the growth turn out when COCCn1cc(-c2csc(-c3c[nH]c4ccc(F)cc34)n2)c2cccnc21 was run?
**A.** 46.5% (inactive)

**Q.** For Cc1ccc2cnc(N)c(C#Cc3cc(C(=O)Nc4ccc(CN5CCN(C)CC5)c(C(F)(F)F)c4)cnc3C)c2c1, which growth is on record?
**A.** 17.4% (inactive)

**Q.** With O=C(NNc1nc2cc(F)ccc2n2c(CN3CCOCC3)ccc12)c1ccccc1 as the compound, how does the growth read?
**A.** 14.8% (inactive)

**Q.** For COc1ccc(-c2nc(SCC(=O)Nc3nc4ccc(C)cc4s3)[nH]c(=O)c2C#N)cc1OC, which growth is on record?
**A.** 95.9% (inactive)

**Q.** CCOC(=O)c1ccc[nH]1 was tested. Which growth did it give?
**A.** 100% (inactive)

**Q.** COc1cc(Cc2cc(-c3ccccc3)nn(Cc3ccccc3)c2=O)cc(OC)c1OC was tested. Which growth did it give?
**A.** 47.4% (inactive)

**Q.** Which growth does the source give for O=C(Nc1ccc(Nc2ccncc2)cc1)c1ccc(Nc2ccnc3ccc([N+](=O)[O-])cc23)cc1 here?
**A.** 97.6% (inactive)

**Q.** With C[C@H]1[C@H](C)CC[C@]2(C(=O)NCCNCCN)CC[C@]3(C)C(=CC[C@@H]4[C@@]5(C)CCC(=O)C(C)(C)[C@@H]5CC[C@]43C)[C@H]12 as the compound, how does the growth read?
**A.** 72.6% (inactive)

**Q.** For COc1ccc(C/C(C)=C(\c2ccc(Cl)cc2)c2ccc(OCCN3CCCC3)cc2)cc1, which growth is on record?
**A.** 86.5% (inactive)

**Q.** Which growth does the source give for CCOc1ccc(NC(=O)Nc2ccc(OCC)cc2)cc1 here?
**A.** 104% (inactive)

**Q.** Cc1ccc(NC(=O)c2cc3ccccc3cc2O)c(C)c1 was tested. Which growth did it give?
**A.** 102% (inactive)

**Q.** How did the growth turn out when COC(=O)c1c2c(c[n+]([O-])c1C)C(=O)C=C(NCc1ccccc1)C2=O was run?
**A.** -51.6% (active)

**Q.** With C=C1C(=O)O[C@H]2[C@H]1CC/C(CNC(=O)Cc1c[nH]c3ccccc13)=C\CC[C@@]1(C)O[C@@H]21 as the compound, how does the growth read?
**A.** 51.2% (inactive)

**Q.** C#CCOc1ccc2nc(CCl)c(Cl)c(Nc3cccc(C(F)(F)F)c3)c2c1 was tested. Which growth did it give?
**A.** 85.3% (inactive)

**Q.** With O=C1/C(=C/c2cccc(Br)c2)COc2ccc(O)cc21 as the compound, how does the growth read?
**A.** 67.6% (inactive)

**Q.** CCN(CC)CCOc1ccc(/C(=C(\C)Cc2ccc(OC)cc2)c2ccc(OC(=O)NCc3ccccc3)cc2)cc1 was tested. Which growth did it give?
**A.** 73.7% (inactive)

**Q.** Which growth does the source give for O=C(CCCCCCCC(=O)N1CCCCC1)N1CCCCC1 here?
**A.** 104% (inactive)

**Q.** Cc1ccc(-c2nc(SCC(=O)N3CCN(c4cc5c(cc4F)c(=O)c(C(=O)O)cn5C4CC4)CC3)nc(Cl)c2C#N)cc1 was tested. Which growth did it give?
**A.** 93.5% (inactive)

**Q.** With CSc1ccc2c3c(n(C[C@H](O)CO)c(=O)c2c1)-c1ccccc1C3=O as the compound, how does the growth read?
**A.** 44% (inactive)

**Q.** With Cc1cn(C)cn1 as the compound, how does the growth read?
**A.** 106% (inactive)

**Q.** How did the growth turn out when C#Cc1cccc(Nc2ncnc3cc(NC(=O)CCl)ccc23)c1 was run?
**A.** -59.7% (active)

**Q.** For O=S(=O)(NCCNc1nccc(-c2c(-c3ccc(F)c(O)c3)nc3sccn23)n1)c1ccc(Cl)cc1, which growth is on record?
**A.** 32.3% (inactive)

**Q.** COc1ccc(C(O)c2cc3c(N)c(C(=O)Nc4cccc5ccccc45)sc3nc2C)cc1 (stereo not given) was tested. Which growth did it give?
**A.** 9.53% (active)

**Q.** O=C(Nc1cc(Cl)ccc1O)c1ccccc1Nc1ccnc(C(F)(F)F)c1 was tested. Which growth did it give?
**A.** 21.1% (inactive)

**Q.** COc1ccc(/C=C2\c3cc(OC)c(OC)c(OC)c3CC[C@@H]2O)cc1F was tested. Which growth did it give?
**A.** 53.9% (inactive)

**Q.** For CCN(CC)C(=O)C1=C(C)NC(=O)NC1c1ccc2c(c1)OCO2 (stereo not given), which growth is on record?
**A.** 102% (inactive)

**Q.** How did the growth turn out when COc1ccc(C=Nc2c(C(=O)Nc3cccc(Cl)c3C)sc3nc(C)c(C(=O)/C=C/c4ccc(OC)cc4)cc23)cc1 was run?
**A.** 29.9% (inactive)

**Q.** With CC(C)(C)c1ccc(S(=O)(=O)Oc2ccc(-c3sc4cc(OS(=O)(=O)c5ccc(C(C)(C)C)cc5)ccc4c3C(=O)c3ccc(OCCN4CCCCC4)cc3)cc2)cc1 as the compound, how does the growth read?
**A.** 102% (inactive)

**Q.** For COc1cc(/C=C/c2cc(/C=C/c3ccc(O)c(OC)c3)n(C(=O)Nc3ccc(Cl)cc3)n2)ccc1O, which growth is on record?
**A.** 13.9% (inactive)

**Q.** With O=c1cc(CP(=O)(O)O)c2cc(O)c(-c3ccccc3)cc2o1 as the compound, how does the growth read?
**A.** 99% (inactive)
